Here are results for 7 molecules from PubChem BioAssay (NCATS).

Results filed as inconclusive are left out. Calls of active or inactive are those of the source. Unless noted, calls come from the whole dose curve; as a rule, active = well fitted curve in the direction sought with a large enough effect; inconclusive = small, poorly fitted or top-dose-only effect, or another doubt; inactive = no such curve, though single readings can be large; an effect the other way counts as inactive or inconclusive.

A short description of test [1]: qHTS assay for small molecule antagonists of peroxisome proliferator-activated receptor delta signaling (AID 588535).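 Note: cells co-treated with a PPAR-delta agonist as stimulator during compound exposure.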 The settings on record: HEK293T PPARd-UAS-bla, beta-lactamase FRET ratio, 18 h; 460 nm channel. The method, boiled down:
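Inhibition of PPAR-delta response element-driven beta-lactamase expression is measured in HEK293T cells exposed to a compound titration series for 18 hrs at 37 C. Half-maximal inhibition comes from Hill equation fitting.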

The target in test [2] is Peroxisome proliferator-activated receptor gamma (Homo sapiens) (UniProt P37231). Nature of the test: qHTS assay for small molecule agonists of peroxisome proliferator-activated receptor gamma signaling (AID 588536; active = well fitted curve in the direction sought with a large enough effect in the signal ratio, with a control signal flat, not every such curve was filed as active; the % refers to the signal ratio). The method, boiled down: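 Using GeneBLAzer HEK293 cells, response was quantified by CCF4 fluorescence and normalized between basal DMSO (0%) and rosiglitazone 2 uM (100%); curves yielded half-maximal stimulation concentration and efficacy.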
Peroxisome proliferator-activated receptor gamma (Homo sapiens), sequence (P37231 whole entry, looked up): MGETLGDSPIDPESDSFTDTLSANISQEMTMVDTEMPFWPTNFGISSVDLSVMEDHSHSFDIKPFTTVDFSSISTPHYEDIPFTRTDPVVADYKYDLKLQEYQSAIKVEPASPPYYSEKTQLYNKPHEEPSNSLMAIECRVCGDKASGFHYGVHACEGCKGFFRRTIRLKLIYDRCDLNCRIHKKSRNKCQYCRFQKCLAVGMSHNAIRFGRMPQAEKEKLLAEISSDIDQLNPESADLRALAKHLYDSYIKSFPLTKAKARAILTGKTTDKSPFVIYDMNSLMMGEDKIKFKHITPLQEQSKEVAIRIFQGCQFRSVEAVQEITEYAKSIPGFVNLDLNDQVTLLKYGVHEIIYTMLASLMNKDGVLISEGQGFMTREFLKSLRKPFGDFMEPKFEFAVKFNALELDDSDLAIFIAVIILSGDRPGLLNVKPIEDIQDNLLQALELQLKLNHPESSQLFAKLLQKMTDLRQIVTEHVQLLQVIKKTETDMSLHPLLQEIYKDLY
A general note: In qHTS, concentration-response curves come from the screen itself.

Test [3] shares this target. Nature of the test: qHTS assay for small molecule antagonists of peroxisome proliferator-activated receptor gamma signaling (AID 588537; active = well fitted inhibition curve with a large enough effect in the signal ratio, with a control signal flat, not every such curve was filed as active; the % refers to the signal ratio;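 note: reporter cells co-stimulated with 50 nM rosiglitazone agonist during compound treatment; % of control where 0% means no effect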). The method, boiled down: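 Compounds are tested as concentration series for inhibition of rosiglitazone-driven (50 nM) reporter expression in GeneBLAzer PPAR-gamma-UAS-bla HEK293 cells. After 16 h at 37 C, CCF4 substrate is added for 2 h at room temperature and blue/green fluorescence is measured.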

Test [4] has as its target Vitamin D3 receptor (Homo sapiens) (UniProt P11473). Nature of the test: qHTS assay for small molecule antagonists of vitamin D receptor signaling (AID 588541; calls by dose curve;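 note: receptor activated by calcitriol during compound treatment; series mostly up to about 77 µM; % is set by controls: 0 for no effect and ±100 for the full control effect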). The method, boiled down:
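VDR-UAS-bla HEK293T cells (2000/well, 2% charcoal-stripped FBS) were treated with titrated compounds plus 1-alpha,25-dihydroxyvitamin D3 (50 nM or 3 nM final) for 16 h at 37 C. CCF4 beta-lactamase fluorescence was read; Hill fits gave IC50.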

Test [5] has the same target. Nature of the test: qHTS assay for small molecule agonists of vitamin D receptor signaling (AID 588543; calls by dose curve). The method, boiled down:
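Reporter cells (HEK293T, VDR-UAS-bla) were seeded in medium with 2% charcoal-stripped serum and incubated 5 h, then compounds in concentration series were added for 16 h at 37 °C. Stimulation was scaled between DMSO basal and 50 nM 1α,25-dihydroxyvitamin D3.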

Test [6] is described as follows: qHTS assay for small molecule agonists of retinoid X receptor alpha signaling (AID 588544; calls by dose curve). To be noted: HEK293T RXRa-UAS-bla, beta-lactamase reporter, 18 h; 530 nm emission.
Test [7] addresses Retinoic acid receptor RXR-alpha (Homo sapiens) (UniProt P19793). The description is as above.
Test [8] addresses Thyroid hormone receptor beta (Homo sapiens) (UniProt P10828). Nature of the test: qHTS assay for small molecule agonists of thyroid hormone receptor beta signaling (AID 588545; calls by dose curve). The method, boiled down: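 HEK 293 TR-UAS-bla; agonist mode; 18 hrs, 37 C; CCF4, ex 405/em 460 and 530 nm; norm. T3 10 nM = 100%, DMSO = 0%; Hill fit → EC50, efficacy.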
Test [9] can be described thus: qHTS assay for small molecule antagonists of retinoid X receptor alpha signaling (AID 588546; active = well fitted inhibition curve with a large enough effect in the signal ratio, with a control signal flat, not every such curve was filed as active; the % refers to the signal ratio;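 note: cells stimulated with 9-cis-retinoic acid as agonist; % is set by controls: 0 for no effect and ±100 for the full control effect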). The settings on record: HEK293T RXRa-UAS-bla, beta-lactamase ratio, antagonist mode; measured here: W530 green channel, cytotoxicity proxy. The method, boiled down: (§1)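 Beta-lactamase reporter inhibition, read as CCF4 fluorescence ratio (ex 405, em 460/530 nm) after 2 h at RT. HEK293T UAS-bla cells, 2500/well, were stimulated with 9-cis-RA at 500 or 100 nM final alongside test compound for 18 h at 37 C.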

The target in test [10] is Retinoic acid receptor RXR-alpha (Homo sapiens) (UniProt P19793). The description is as above. The settings on record: HEK293T RXRa-UAS-bla, beta-lactamase ratio, antagonist mode. The method, boiled down:
as §1

Test [11] in a line: qHTS assay for small molecule activators of the nuclear factor-kappa B (NF-kB) signaling pathway (AID 651749; active = well fitted activation curve with a large enough effect in the signal ratio; the % refers to the signal ratio; note: series mostly up to about 77 µM; % of control where 0% means no effect). The settings on record: NF-kB-bla ME-180 cells, beta-lactamase FRET ratio, 16 h; activation: stronger effect = higher value. The method, boiled down: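 Human ME-180 cervical cells with an NF-kB-bla construct; compounds added via 23 nL pin transfer, DMSO as vehicle; incubation 16 hr. Reporter activity measured by FRET disruption.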

The nature of test [12]: qHTS assay for environmental chemicals that activate the Aryl hydrocarbon Receptor (AhR) signaling pathway (AID 651777). Note: % of control where 0% means no effect; nearly all actives have a fitted effect of over 15% in size. The settings on record: 1A2-DRE human hepatoma cells, luciferase, 24 h; activation: stronger effect = higher value. The method, boiled down: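 Quantitative HTS in stably transfected human liver-derived cells whose luciferase gene sits downstream of the CYP1A2 promoter and dioxin response element. After 24 hr exposure at 37 C, One-Glo luminescence was measured.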

In test [13] the target is Peroxisome proliferator-activated receptor alpha (Homo sapiens) (UniProt Q07869). Nature of the test: qHTS assay for small molecule agonists of the peroxisome proliferator-activated receptor alpha (PPARalpha) signaling pathway (AID 651778). Note: % of control where 0% means no effect. To be noted: PathHunter PPARalpha complementation, chemiluminescence, 6 h; max response: stronger effect = higher value. The method, boiled down: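 Cells plated at 2,000/well and held overnight at 37 C, 5% CO2, then compound added by pin tool for 6 hr; after PathHunter detection reagent and 60 min at room temperature, chemiluminescence from enzyme complementation was read.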
Peroxisome proliferator-activated receptor alpha (Homo sapiens), sequence (Q07869 whole entry, looked up): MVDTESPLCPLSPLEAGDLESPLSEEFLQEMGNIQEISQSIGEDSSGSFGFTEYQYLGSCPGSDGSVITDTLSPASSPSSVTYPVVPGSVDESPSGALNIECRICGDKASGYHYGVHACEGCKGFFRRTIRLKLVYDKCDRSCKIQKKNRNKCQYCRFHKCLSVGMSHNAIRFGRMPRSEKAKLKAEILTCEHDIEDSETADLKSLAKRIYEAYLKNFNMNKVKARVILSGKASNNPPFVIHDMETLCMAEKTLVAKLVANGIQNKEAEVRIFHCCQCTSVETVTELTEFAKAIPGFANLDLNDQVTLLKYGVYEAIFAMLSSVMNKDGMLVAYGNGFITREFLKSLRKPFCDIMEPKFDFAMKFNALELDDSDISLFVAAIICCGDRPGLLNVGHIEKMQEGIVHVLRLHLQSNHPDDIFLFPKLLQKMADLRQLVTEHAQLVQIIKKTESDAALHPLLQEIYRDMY

Test [14] is described as follows: qHTS assay for small molecule agonists of the antioxidant response element (ARE) signaling pathway measured by Nrf2-dependant transcriptional activity (AID 720636; active = well fitted curve in the direction sought with a large enough effect in the repeat runs; an effect the other way counts as inactive or inconclusive; note: % of control where 0% means no effect). The method, boiled down:
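Quantitative HTS format in HepG2 cells stably expressing an ARE-luciferase reporter; 16 hr compound treatment at 37 C, luciferase signal detected with ONE-Glo.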

The nature of test [15]: qHTS assay for small molecule agonists of the antioxidant response element (ARE) signaling pathway measured by Nrf2-dependant transcriptional activity - cell viability counter screen (AID 720653; active = well fitted curve in the direction sought with a large enough effect in the repeat runs; an effect the other way counts as inactive or inconclusive; note: % is set by controls: 0 for no effect and ±100 for the full control effect). To be noted: ARE-bla HepG2 viability, CellTiter-Glo ATP luminescence, 16 h; max response: stronger effect = lower value. The method, boiled down: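 ARE-bla HepG2 cells (2,000/well) rested 5 hrs at 37C/5% CO2, then exposed to compounds in DMSO for 16 hrs. Viability was read in the same wells as intracellular ATP by luminescence, 30 min at room temperature after reagent addition.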

Test [16] is described as follows: qHTS assay for cell viability of HEK293 cells (AID 743288). Note: % is set by controls: 0 for no effect and ±100 for the full control effect; nearly all actives have a fitted effect of over 50% in size. To be noted: ATP luminescence (CellTiter-Glo), 18 h; max response: stronger effect = lower value. The method, boiled down: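 Viable-cell counts were inferred from luciferase-based ATP content in HEK293 cells seeded at 2,000/well, pre-incubated ≥5 h, then dosed with DMSO-solubilised compounds for 18 h at 37 C.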

The nature of test [17]: qHTS assay for cell viability of the p53RE-bla HCT-116 cell line (AID 743292). Note: % is set by controls: 0 for no effect and ±100 for the full control effect; nearly all actives have a fitted effect of over 55% in size. The method, boiled down:
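Viability of compound-treated p53RE-bla HCT-116 cells is taken from ATP-dependent luciferase luminescence. Treatment lasts 16 h at 37 C after a 5 h settling period; detection follows 30 min at room temperature.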

The target of test [18] is Nuclear receptor subfamily 1 group I member 2 (Rattus norvegicus) (UniProt Q9R1A7). Nature of the test: qHTS assay for small molecule activators of the rat pregnane X receptor (rPXR) signaling pathway (AID 651751; call rule not given here; note: 0% is about no effect). The settings on record: rPXR reporter cells, luciferase (One-Glo), 24 h.
Nuclear receptor subfamily 1 group I member 2 (Rattus norvegicus), sequence (Q9R1A7 whole entry, looked up): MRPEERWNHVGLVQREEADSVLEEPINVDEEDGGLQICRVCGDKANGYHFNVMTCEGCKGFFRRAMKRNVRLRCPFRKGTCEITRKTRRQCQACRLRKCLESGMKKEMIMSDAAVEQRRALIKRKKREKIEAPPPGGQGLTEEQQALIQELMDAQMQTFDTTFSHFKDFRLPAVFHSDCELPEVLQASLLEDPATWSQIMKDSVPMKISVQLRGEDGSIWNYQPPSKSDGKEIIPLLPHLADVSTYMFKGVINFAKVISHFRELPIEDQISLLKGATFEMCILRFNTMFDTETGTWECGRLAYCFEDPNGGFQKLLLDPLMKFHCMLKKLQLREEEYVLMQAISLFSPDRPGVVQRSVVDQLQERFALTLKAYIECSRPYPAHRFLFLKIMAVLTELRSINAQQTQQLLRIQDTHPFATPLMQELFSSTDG
Test [19] can be described thus: qHTS assay for small molecule activators of the p53 signaling pathway (AID 651743; active = well fitted activation curve with a large enough effect in the signal ratio, not every such curve was filed as active; the % refers to the signal ratio; note: series mostly up to about 92 µM; % of control where 0% means no effect). To be noted: HCT-116 p53RE-bla, beta-lactamase FRET ratio, 16 h; activation: stronger effect = higher value. The method, boiled down:
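Agonist-mode quantitative HTS in HCT-116 cells carrying a p53-response-element beta-lactamase reporter; 16 h compound treatment at 37 C, then FRET substrate loading for 2 h at room temperature and fluorescence read.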

Test [20] in a line: qHTS assay for small molecule activators of the human pregnane X receptor (PXR) signaling pathway (AID 720659; call rule not given here; note: 0% is about no effect).

Retinoic acid receptor RXR-alpha (Homo sapiens), sequence (P19793 whole entry, looked up): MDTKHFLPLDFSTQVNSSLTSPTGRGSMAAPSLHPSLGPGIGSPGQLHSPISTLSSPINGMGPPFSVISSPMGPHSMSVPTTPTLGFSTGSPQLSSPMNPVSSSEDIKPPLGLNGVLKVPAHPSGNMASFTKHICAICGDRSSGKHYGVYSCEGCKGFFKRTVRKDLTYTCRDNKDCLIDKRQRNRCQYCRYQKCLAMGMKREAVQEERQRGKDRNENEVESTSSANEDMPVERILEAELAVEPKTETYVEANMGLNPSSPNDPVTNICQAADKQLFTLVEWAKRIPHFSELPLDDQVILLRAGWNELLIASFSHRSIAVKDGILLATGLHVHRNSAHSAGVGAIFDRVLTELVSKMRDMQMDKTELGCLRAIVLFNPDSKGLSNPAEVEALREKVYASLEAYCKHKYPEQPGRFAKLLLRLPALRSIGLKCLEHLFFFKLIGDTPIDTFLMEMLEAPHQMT
Vitamin D3 receptor (Homo sapiens), sequence (P11473 whole entry, looked up): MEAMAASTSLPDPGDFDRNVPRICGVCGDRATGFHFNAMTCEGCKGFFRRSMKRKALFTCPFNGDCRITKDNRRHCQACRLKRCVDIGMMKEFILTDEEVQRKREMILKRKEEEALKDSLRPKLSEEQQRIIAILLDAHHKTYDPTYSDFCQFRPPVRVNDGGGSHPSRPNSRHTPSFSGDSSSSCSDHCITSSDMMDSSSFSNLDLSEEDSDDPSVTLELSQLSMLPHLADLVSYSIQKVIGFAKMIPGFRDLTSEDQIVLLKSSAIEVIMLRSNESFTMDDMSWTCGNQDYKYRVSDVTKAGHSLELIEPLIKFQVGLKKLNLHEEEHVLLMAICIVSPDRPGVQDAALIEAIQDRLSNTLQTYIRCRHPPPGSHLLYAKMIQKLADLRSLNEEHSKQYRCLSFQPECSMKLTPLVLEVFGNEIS
Thyroid hormone receptor beta (Homo sapiens), sequence (P10828 whole entry, looked up): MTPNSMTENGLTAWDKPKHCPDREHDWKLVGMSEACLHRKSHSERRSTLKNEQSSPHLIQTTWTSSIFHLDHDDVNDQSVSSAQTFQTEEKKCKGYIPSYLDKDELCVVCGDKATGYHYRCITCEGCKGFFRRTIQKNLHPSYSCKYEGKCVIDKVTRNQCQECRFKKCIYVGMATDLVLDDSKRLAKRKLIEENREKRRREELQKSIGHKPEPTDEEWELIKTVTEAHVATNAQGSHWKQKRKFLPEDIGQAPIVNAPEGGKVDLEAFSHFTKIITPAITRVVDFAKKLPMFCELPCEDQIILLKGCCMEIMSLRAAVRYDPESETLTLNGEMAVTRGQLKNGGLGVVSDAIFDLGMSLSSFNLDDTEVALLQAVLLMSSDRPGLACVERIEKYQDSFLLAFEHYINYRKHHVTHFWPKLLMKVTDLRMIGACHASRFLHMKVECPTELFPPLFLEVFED

In the case of `CCCCOCCOCCOC(=O)CCCCC(=O)OCCOCCOCCCC`, the max response is 22.3% in test [1]; -9.1% in [6]; -1.41% in [9]; 5.79% (inactive) in test [10]; 3.34% (inactive) in test [13]; -2.75% (inactive) in test [15]. The results for the max response in [16] and in test [18] were -4.73% (inactive) and -6.4% (inactive), respectively. Besides, the call in test [2] and in test [5] was inactive. Besides, the Potency entry in [3], in test [4], in test [7], in test [8], in test [14] and in test [17] was “inactive” each time. The activation in test [11] is -0.225% (inactive); in [12] it was -0.636% (inactive).
Turning to `CCCC/C=C\CCCCCCCCO`, the max response in test [1] is 56.8%; in test [6], -17%; in [9], -4.18%; in test [13], 2.88% (inactive); in [15], -0.523% (inactive); in test [16], -8.96% (inactive). Besides, the max response in test [18] is 12.2% (inactive). Further, the outcome in test [2], in test [5] and in test [20] was inactive. Moreover, the Potency entry in test [3], in test [4], in test [7], in test [8], in test [14] and in test [17] was “inactive” throughout. In addition, the activation was 0.706% (inactive) in [19], -0.809% (inactive) in [11] and 0.183% (inactive) in test [12].
`CC(Cl)(Cl)C(=O)OCCOc1cc(Cl)c(Cl)cc1Cl`: the max response in test [1] is -5.22%; in [6] it was -6.02%; in test [9] it was -16.7%; in test [10], 0.808% (inactive); in [13], 6.22% (inactive); in test [15] it was 2.91% (inactive). Also, the max response in test [16] was -9.39% (inactive); in test [18], -0.3% (inactive). Further, the molecule was classed as inactive in test [2] and in test [5]. The Potency entry in [3], in test [4], in test [7], in test [8] and in test [17] was “inactive” in each case. The results for the activation in test [11] and in test [12] were -1.51% (inactive) and 1.95% (inactive), respectively.
For `CC1(C)[C@@H](C=C(Cl)Cl)[C@@H]1C(=O)OCc1cccc(Oc2ccccc2)c1`, the max response in test [1] was -21.4%; in test [9], -10.2%; in test [10], -8.61% (inactive); in test [15], -5.58% (inactive); in test [16] it was -11.2% (inactive). Moreover, the Potency entry in test [4], in [14] and in [17] was “inactive” each time. The activation in test [12] was -0.62% (inactive).
Take `CCOC(=O)C1=NN(c2ccc(Cl)cc2Cl)C(C)(C(=O)OCC)C1` (stereo unspecified): the Potency entry in [4], in test [7], in test [8], in test [14] and in [17] was “inactive” throughout. Moreover, the result in test [5] was inactive. For the same molecule, the max response in test [6] is -4.87%; in test [13], 0.459% (inactive); in test [15], 0.425% (inactive); in test [16], -23.5% (inactive); in [18], -0.641% (inactive). The values for the activation in [11] and in test [12] were -1.4% (inactive) and -3.22% (inactive), respectively.
For the molecule `COC(=O)c1cccc(C)c1S(=O)(=O)NC(=O)Nc1nc(OCC(F)(F)F)nc(N(C)C)n1`, the max response was 78.8% in test [1]; -7.48% in test [9]; -20.9% (inactive) in [10]; -1.42% (inactive) in [13]; -9.65% (inactive) in test [15]; -6.52% (inactive) in test [18]. The molecule was called inactive in [2], in test [5] and in test [20]. Besides, the Potency entry in test [3], in test [4], in [8], in test [14] and in test [17] was “inactive” in each case. Also, the figures for the activation in test [11] and in [12] were 0.0138% (inactive) and 2.46% (inactive), respectively.
Take `CC1(C)C(C=C(Cl)Cl)[C@H]1C(=O)OCc1cccc(Oc2ccccc2)c1` (stereo partly specified): the max response was 35.5% in test [1]; -16.1% in test [9]; -0.468% (inactive) in [10]; -1.89% (inactive) in test [13]; -12.3% (inactive) in [15]; -12.9% (inactive) in test [16]. Moreover, the Potency result in test [4], in test [14] and in [17] was “inactive” throughout.
